Data from PubChem BioAssay AID1159580 (chemical genetic matrix, 2015).
Among all 5,500 compounds or so, about 2,000 (36%) were called active. Roughly 18% stayed inconclusive and do not appear here. The list shows a part of the results. Values without a mark were called inactive. Cut-off read from the data, not from the text of the source: active = normalized growth mostly below about 0.91 (no sharp cut-off); inconclusive = no clear call, values can overlap the other calls; inactive = mostly above about 0.92.

Test: chemical genetic growth profiling, strain panel (AID 1159580);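 note: tested at 20 µM; growth read once vehicle control cultures reached saturation at 30 °C; 1 = growth at the plate median or of vehicle wells; lower values mean less growth of the strain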
Settings: S. cerevisiae deletion strains, growth OD

With `CC(=O)Oc1c2c(c3c(c1CC=C(C)C)O[C@]14C(=C[C@@H]5CC1C(C)(C)OC4(C/C=C(\C)C(=O)O)C5=O)C3=O)OC(C)(CCC=C(C)C)C=C2` (some centres not stated) the normalized growth (locus YAL021C, strain ccr4, stronger effect = lower value) was 1, the normalized growth (locus YAL026C, strain drs2, stronger effect = lower value) was 0.979 and the normalized growth (locus YAL030W, strain snc1, stronger effect = lower value) was 0.976. The normalized growth (locus YBL061C, strain skt5, stronger effect = lower value) was 0.949, the normalized growth (locus YBR009C, strain hhf1, stronger effect = lower value) was 0.958 and the normalized growth (locus YBR023C, strain chs3, stronger effect = lower value) was 0.964. It also gave a normalized growth (locus YBR171W, strain sec66, stronger effect = lower value) of 0.974, a normalized growth (locus YBR231C, strain swc5, stronger effect = lower value) of 0.94 and a normalized growth (locus YBR279W, strain paf1, stronger effect = lower value) of 0.961. For the same compound, the normalized growth (locus YCL011C, strain gbp2, stronger effect = lower value) was 0.988, the normalized growth (locus YCL016C, strain dcc1, stronger effect = lower value) was 0.987 and the normalized growth (locus YCL061C, strain MRC1, stronger effect = lower value) was 0.98. It also gave a normalized growth (locus YCL069W, strain vba3, stronger effect = lower value) of 0.984, a normalized growth (locus YCR088W, strain abp1, stronger effect = lower value) of 0.985 and a normalized growth (locus YDL005C, strain med2, stronger effect = lower value) of 0.968. The normalized growth (locus YDL040C, strain nat1, stronger effect = lower value) was 0.977, the normalized growth (locus YDR001C, strain nth1, stronger effect = lower value) was 0.985 and the normalized growth (locus YDR069C, strain doa4, stronger effect = lower value) was 0.977. For the same compound, the normalized growth (locus YDR137W, strain rgp1, stronger effect = lower value) was 0.775 (active), the normalized growth (locus YDR159W, strain sac3, stronger effect = lower value) was 0.87 and the normalized growth (locus YDR195W, strain ref2) was 1.01. The normalized growth (locus YDR297W, strain sur2, stronger effect = lower value) was 0.959, the normalized growth (locus YDR334W, strain swr1, stronger effect = lower value) was 0.976 and the normalized growth (locus YDR335W, strain msn5, stronger effect = lower value) was 0.997. For the same compound, the normalized growth (locus YDR392W, strain spt3, stronger effect = lower value) was 0.547 (active), the normalized growth (locus YEL003W, strain gim4, stronger effect = lower value) was 0.96 and the normalized growth (locus YEL037C, strain rad23, stronger effect = lower value) was 0.995. The normalized growth (locus YEL061C, strain CIN8 (second series), stronger effect = lower value) was 0.984, the normalized growth (locus YER015W, strain faa2, stronger effect = lower value) was 0.973 and the normalized growth (locus YER016W, strain bim1, stronger effect = lower value) was 0.971. For the same compound, the normalized growth (locus YER111C, strain swi4, stronger effect = lower value) was 0.981, the normalized growth (locus YER155C, strain BEM2 (second series), stronger effect = lower value) was 0.922 and the normalized growth (locus YFR010W, strain ubp6, stronger effect = lower value) was 0.973. For the same compound, the normalized growth (locus YGL167C, strain pmr1, stronger effect = lower value) was 0.973, the normalized growth (locus YGL173C, strain kem1, stronger effect = lower value) was 0.939 and the normalized growth (locus YGL227W, strain vid30, stronger effect = lower value) was 0.981. It also gave a normalized growth (locus YGL240W, strain doc1, stronger effect = lower value) of 0.951, a normalized growth (locus YGL253W, strain hxk2, stronger effect = lower value) of 0.967 and a normalized growth (locus YHR013C, strain ard1, stronger effect = lower value) of 0.875. The normalized growth (locus YHR027C, strain rpn1, stronger effect = lower value) was 0.98, the normalized growth (locus YHR142W, strain chs7, stronger effect = lower value) was 0.991 and the normalized growth (locus YJL092W, strain hpr5, stronger effect = lower value) was 0.988. For the same compound, the normalized growth (locus YJL095W, strain BCK1 (second series), stronger effect = lower value) was 0.971, the normalized growth (locus YJL115W, strain asf1, stronger effect = lower value) was 0.982 and the normalized growth (locus YJL129C, strain trk1, stronger effect = lower value) was 0.89. It also gave a normalized growth (locus YJL154C, strain vps35, stronger effect = lower value) of 0.992, a normalized growth (locus YJL164C, strain tpk1, stronger effect = lower value) of 0.986 and a normalized growth (locus YJL166W, strain qcr8, stronger effect = lower value) of 0.937. It also gave a normalized growth (locus YJL187C, strain SWE1, stronger effect = lower value) of 0.972, a normalized growth (locus YKL160W, strain elf1, stronger effect = lower value) of 0.957 and a normalized growth (locus YKR026C, strain gcn3, stronger effect = lower value) of 0.983. The normalized growth (locus YKR091W, strain srl3, stronger effect = lower value) was 0.984, the normalized growth (locus YLL001W, strain dnm1, stronger effect = lower value) was 0.945 and the normalized growth (locus YLL026W, stronger effect = lower value) was 0.968. The normalized growth (locus YLL041C, strain sdh2, stronger effect = lower value) was 0.983, the normalized growth (locus YLR027C, strain aat2, stronger effect = lower value) was 0.948 and the normalized growth (locus YLR221C, strain rsa3, stronger effect = lower value) was 0.947. For the same compound, the normalized growth (locus YLR258W, strain gsy2, stronger effect = lower value) was 0.994, the normalized growth (locus YLR262C, strain YPT6 (second series), stronger effect = lower value) was 0.874 and the normalized growth (locus YLR320W, strain mms22, stronger effect = lower value) was 0.899. It also gave a normalized growth (locus YLR342W, strain FKS1, stronger effect = lower value) of 0.963, a normalized growth (locus YLR357W, strain rsc2, stronger effect = lower value) of 1.01 and a normalized growth (locus YLR370C, strain arc18, stronger effect = lower value) of 0.958. It also gave a normalized growth (locus YLR384C, strain iki3, stronger effect = lower value) of 0.964, a normalized growth (locus YML120C, strain ndi1, stronger effect = lower value) of 0.985 and a normalized growth (locus YMR058W, strain fet3, stronger effect = lower value) of 0.991. The normalized growth (locus YMR125W, strain sto1, stronger effect = lower value) was 0.992, the normalized growth (locus YMR129W, stronger effect = lower value) was 0.97 and the normalized growth (locus YMR205C, strain PFK2, stronger effect = lower value) was 0.878. For the same compound, the normalized growth (locus YMR231W, strain pep5, stronger effect = lower value) was 0.984, the normalized growth (locus YNL071W, strain lat1, stronger effect = lower value) was 0.878 (active) and the normalized growth (locus YNL209W, strain ssb2, stronger effect = lower value) was 0.982. For the same compound, the normalized growth (locus YNL248C, strain rpa49, stronger effect = lower value) was 0.973, the normalized growth (locus YNL322C, strain KRE1 (second series), stronger effect = lower value) was 1 and the normalized growth (locus YNR049C, strain mso1, stronger effect = lower value) was 0.982. It also gave a normalized growth (locus YOR001W, strain rrp6, stronger effect = lower value) of 0.915, a normalized growth (locus YOR070C, strain gyp1, stronger effect = lower value) of 0.957 and a normalized growth (locus YOR080W, strain dia2, stronger effect = lower value) of 0.979. It also gave a normalized growth (locus YOR083W, strain WHI5, stronger effect = lower value) of 0.99, a normalized growth (locus YOR106W, strain vam3, stronger effect = lower value) of 0.98 and a normalized growth (locus YOR265W, strain rbl2, stronger effect = lower value) of 0.979. The normalized growth (locus YOR270C, strain vph1, stronger effect = lower value) was 0.808, the normalized growth (locus YOR290C, strain snf2, stronger effect = lower value) was 0.989 and the normalized growth (locus YPL051W, strain arl3, stronger effect = lower value) was 0.914 (active). It also gave a normalized growth (locus YPL078C, strain atp4, stronger effect = lower value) of 1.01, a normalized growth (locus YPL106C, strain sse1, stronger effect = lower value) of 0.984 and a normalized growth (locus YPL240C, strain hsp82, stronger effect = lower value) of 0.984.
